# Assay results as given in the supplement of paper PMC3545927.
# The list shows a part of the results. How many sequences the whole screen found active is unknown.
# B1: NG9 (peptide)
# chain: CALEVLFQGPAGNASASA
# B2: HC133 (peptide)
# chain: CAEVVESTWVAGNASASA
# B3: HC1815 (peptide)
# chain: CADHMEECSQAGNASASA
# B4: HC1522 (peptide)
# chain: CACRAAGLQDAGNASASA
# B5: HC2505 (peptide)
# chain: CASTLCSAHLAGNASASA
# B6: FS-3152 (peptide)
# chain: CARDRRSPAEAGNASASA
# B7: HC924 (peptide)
# chain: CAWYELTPAEAGNASASA
# B8: FS-2030 (peptide)
# chain: CARIFRSSDFAGNASASA
# B9: FS-3023 (peptide)
# chain: CARPRRQGEVAGNASASA
# B10: FS-1965 (peptide)
# chain: CARPRRSEKQAGNASASA
# B11: FS-2949 (peptide)
# chain: CARIFRHSSVAGNASASA
# B12: FS-3021 (peptide)
# chain: CARPRRGIIFAGNASASA
# B13: FS-2904 (peptide)
# chain: CARDLRGLAEAGNASASA
# B14: FS-2148 (peptide)
# chain: CARIFRSIKQAGNASASA
# Molecular target: furin, P09958
# Sequence (P09958 whole entry): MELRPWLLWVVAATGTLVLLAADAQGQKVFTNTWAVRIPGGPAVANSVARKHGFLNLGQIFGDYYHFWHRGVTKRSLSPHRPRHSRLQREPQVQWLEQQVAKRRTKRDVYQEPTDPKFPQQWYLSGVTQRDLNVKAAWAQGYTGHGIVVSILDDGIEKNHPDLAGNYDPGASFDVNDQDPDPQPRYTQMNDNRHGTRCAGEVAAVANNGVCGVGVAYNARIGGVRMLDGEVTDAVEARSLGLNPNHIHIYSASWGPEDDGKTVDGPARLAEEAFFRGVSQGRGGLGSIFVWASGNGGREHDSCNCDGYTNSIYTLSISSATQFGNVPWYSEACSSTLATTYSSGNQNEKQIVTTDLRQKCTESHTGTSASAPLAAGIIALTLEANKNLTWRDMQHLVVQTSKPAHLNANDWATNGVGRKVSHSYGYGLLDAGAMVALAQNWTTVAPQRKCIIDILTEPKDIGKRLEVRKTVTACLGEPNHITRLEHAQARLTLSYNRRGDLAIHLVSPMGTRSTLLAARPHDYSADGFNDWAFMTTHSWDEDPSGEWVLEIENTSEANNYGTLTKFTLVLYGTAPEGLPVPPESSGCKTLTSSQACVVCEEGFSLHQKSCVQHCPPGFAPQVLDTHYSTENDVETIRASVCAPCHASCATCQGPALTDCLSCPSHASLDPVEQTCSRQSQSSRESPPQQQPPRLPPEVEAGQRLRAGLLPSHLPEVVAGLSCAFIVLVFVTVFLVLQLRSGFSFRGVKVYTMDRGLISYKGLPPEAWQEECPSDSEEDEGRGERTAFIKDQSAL
# Test: furin cleavage Z-score vs untreated control; higher = more cleavage, active = 3.5 or more, inactive = 1 or less, 8 variable residues between constant flanks
# In short: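 Read counts from sequencing released DNA gave abundance for each bead-bound 8-mer peptide–cDNA fusion cut by purified furin over 7.5, 15 or 30 min. The cleavage Z-score compares log counts with furin-free reactions after lowess adjustment and median absolute deviation scaling.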
# 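Further: purified furin at 1:10 enzyme:substrate in 50 mM HEPES pH 7.5.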
Sequence,furin cleavage Z-score (7.5 min),furin cleavage Z-score (15 min),furin cleavage Z-score (30 min)
B1,-2.01 (inactive),-0.768 (inactive),-2.01 (inactive)
B2,0.708 (inactive),-0.27 (inactive),-1.67 (inactive)
B3,-0.251 (inactive),-0.239 (inactive),-0.816 (inactive)
B4,-0.902 (inactive),-1.39 (inactive),-1.09 (inactive)
B5,0.374 (inactive),0.0643 (inactive),-1.17 (inactive)
B6,10.2 (active),8.19 (active),8.7 (active)
B7,-1.27 (inactive),-1.36 (inactive),1.04
B8,0.78 (inactive),-0.809 (inactive),0.131 (inactive)
B9,0.519 (inactive),0.202 (inactive),0.396 (inactive)
B10,3.36,4.62 (active),3.66 (active)
B11,1.97,0.695 (inactive),1.03
B12,1.06,1.16,5.75 (active)
B13,-1.94 (inactive),0.23 (inactive),0.275 (inactive)
B14,0.0894 (inactive),2.91,5.31 (active)
